Only a selection was taken, and hits are over-represented in it overall.
12-LOX inh – Primary qHTS assay for inhibitors of human arachidonate 12S-lipoxygenase (ALOX12): Round 2; Potency, µM (titrated, usually from 108 µM), inactives show top-dose activity change, negative = inhibition, usual class: inhibitors; AID 1671190, 2021; purified 12hLO, xylenol orange hydroperoxide absorbance; 580,000 tested, 1.1% active; further: on the % scale 0 is the no-effect control and ±100 the full control effect
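Purified human 12hLO at 150 nM in 25 mM Hepes, 0.01% Triton X-100, pH 7.0, preincubated 15 min at room temperature with compound. Reaction started with 40 uM arachidonic acid, 30 min at room temperature. Hydroperoxide measured by Fe-xylenol orange, 573/405 nm absorbance ratio.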
G9a inh – qHTS Assay for Inhibitors of Histone Lysine Methyltransferase G9a; G9a H3K9 monomethylation, AlphaScreen, 2 h; AID 504332, 2011; Potency, µM (highest dose often 102 µM), inactives show at the highest dose activity, negative = inhibition, hits mostly inhibitors; 350,000 tested, 8.8% active; further: on the % scale 0 is the no-effect control and ±100 the full control effect; nearly all actives have a fitted effect of over 75% in size
Target sequence (Q96KQ7 913-1193 limits assumed): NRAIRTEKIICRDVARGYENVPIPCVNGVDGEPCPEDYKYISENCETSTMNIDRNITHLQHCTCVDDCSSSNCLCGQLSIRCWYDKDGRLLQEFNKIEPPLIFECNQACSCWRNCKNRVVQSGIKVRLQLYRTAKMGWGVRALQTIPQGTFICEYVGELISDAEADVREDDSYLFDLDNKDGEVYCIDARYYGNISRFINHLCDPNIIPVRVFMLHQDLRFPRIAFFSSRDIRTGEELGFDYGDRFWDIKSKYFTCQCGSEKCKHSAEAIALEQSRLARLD
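G9a (20 nM) preincubated 15 min RT with compounds, then 500 nM biotinylated H3K9 peptide and 20 uM SAM added; 2 h RT reaction. Monomethyl-H3K9 product detected by AlphaScreen with anti-H3K9me1 antibody, streptavidin donor and anti-rabbit IgG acceptor beads.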
VDR inhibitor – Inhibitors of the vitamin D receptor (VDR): qHTS; Potency, µM, without a hit: max response, negative = inhibition, hits mostly inhibitors; AID 504847, 2011; Vitamin D3 receptor (Homo sapiens), P11473; 400,000 tested, 0.93% active; VDR-SRC2-3 peptide fluorescence polarization, 2 h; further: on the % scale 0 is the no-effect control and ±100 the full control effect
Target sequence (P11473 whole entry, looked up): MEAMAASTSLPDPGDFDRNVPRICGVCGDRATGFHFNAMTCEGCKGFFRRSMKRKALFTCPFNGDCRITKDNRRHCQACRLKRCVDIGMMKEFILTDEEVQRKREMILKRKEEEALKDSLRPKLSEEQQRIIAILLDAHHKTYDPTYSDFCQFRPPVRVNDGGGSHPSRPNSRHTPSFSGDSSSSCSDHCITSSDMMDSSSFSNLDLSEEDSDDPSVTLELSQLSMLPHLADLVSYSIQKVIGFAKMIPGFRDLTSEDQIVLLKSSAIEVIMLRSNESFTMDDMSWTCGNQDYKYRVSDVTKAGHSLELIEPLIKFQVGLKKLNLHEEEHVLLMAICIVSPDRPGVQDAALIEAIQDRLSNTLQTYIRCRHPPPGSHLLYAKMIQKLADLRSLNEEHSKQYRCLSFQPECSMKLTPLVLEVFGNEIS
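Reagent solutions, kept cold and dark, are dispensed first; compounds are then pinned in at 23 nl, plates briefly spun, and incubated 2 h at ambient temperature. Inhibition of VDR–SRC2-3 peptide binding is read by fluorescence polarization.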
Sfp inh – qHTS Assay for Inhibitors of Bacillus subtilis Sfp phosphopantetheinyl transferase (PPTase); Biochemical Sfp PPTase activity, qHTS; Potency, µM, for inactives: largest response in the series, negative = inhibition, actives largely listed as inhibitors; 310,000 tested, 3.5% active; AID 1490, 2009;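 further: the enzyme is Sfp with the accession as filed and its product quenches rhodamine fluorescence; 0% = enzyme reaction without inhibitor and -100% = no enzyme wells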
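Reaction rates are the 30-min fluorescence difference (ex 525, em 598 nm) in wells containing 15 nM Sfp, 5 uM rhodamine-CoA and 12.5 uM BHQ-2-YbbR at pH 7.6 with 10 mM MgCl2.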
Glioma ERSR ind – qHTS for Inducers of the Endoplasmic Reticulum Stress Response (ERSR) in Human Glioma: qHTS. U87-MG GRP78 promoter luciferase reporter, 16 h. Potency, µM, for inactives: top-dose activation, most hits filed as activators. 420,000 tested, 0.02% active; further: series mostly up to about 76 µM; % of control where 0% means no effect; nearly all actives have a fitted effect of over 35% in size
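Stably transfected U87-MG human glioma cells carrying a GRP78-based luminescent sensor were seeded at 1000 cells/well, pin-dosed with compounds and incubated 16 h. Luciferase reagent was then added, and end-point luminescence was read after 10 min at room temperature.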
An asterisk follows results filed as active; ? = inconclusive; · = not tested or not shown; ! = not active in a repeat; [ ] = remark or other dose. The call rests on the fitted dose curve; in most records, active means well fitted curve in the direction sought with a large enough effect; inconclusive means small, poorly fitted or top-dose-only effect, or another doubt; inactive means no such curve, though single readings can be large; an effect the other way counts as inactive or inconclusive. Potency means the concentration at half of the fitted maximal effect.

SMILES	12-LOX inh	G9a inh	VDR inhibitor	Sfp inh	Glioma ERSR ind
CCN1CCC(OCCCNC(=O)C2(CCO)CC23CCOCC3)CC1 (stereo not drawn)	21.3%	·	·	·	·
CCOC(=O)CNC(=O)CC(c1ccc(F)cc1)N1Cc2ccccc2C1=O (stereo not drawn)	0.4%	·	·	·	·
c1ccc(COCc2ccccc2)cc1	18.3%	·	·	·	·
O=C(NNS(=O)(=O)c1ccc(C(=O)NC2CCCC2)cc1)c1ccncc1	-16.0%	50.1µM*	-4.7%	-13.5%	-3.7%
Cc1nnc(SCC(=O)c2ccc([N+](=O)[O-])cc2)s1	-3.9%	-17.6%[59 µM]	-24.0%	50.1µM*	-0.1%
CC(=O)Nc1ccc(NC(=O)CC2C(=O)Nc3nc(C)nn32)cc1 (stereo not drawn)	-0.6%	·	·	·	·
Fc1ccc(-n2c(Cc3cccs3)n[nH]c2=S)cc1Cl	-7.7%	1.78µM*	14.5%	6.8%	-1.7%
C/C(=N\OC(=O)c1c(-c2ccccc2Cl)noc1C)c1ccncc1	4.4%	·	-9.6%	5.01µM*	-1.0%
COc1ccc(/C=C/C(=O)NC(=S)NNC(=O)c2cccs2)cc1OC	-7.5%	?	-13.1%	-15.9%	-1.3%
COc1ccccc1CNC(=O)CSc1ccc(C(=O)Nc2ccccc2OC)cc1[N+](=O)[O-]	-6.5%	9.6%	7.9%	50.1µM*	-4.3%
O=C1OC(c2ccccc2)=C/C1=C/N1CCOCC1	?	8.91µM*	-0.9%	20µM*	4.4%
O=C(Nc1ccccc1O)c1ccc([N+](=O)[O-])cc1	?	10.9%	-7.8%	20.1%	8.0%
COc1ccc(O)c(/C=c2/sc3nc4cc(C)c(C)cc4n3c2=O)c1	?	2.51µM*	?	8.91µM*	-3.5%
CCC1(CC)NC(=O)N(CC(=O)Nc2cccc3cccnc23)C1=O	15.0%	·	·	·	·
CCOC(=O)c1cc(S(=O)(=O)N2CCN(c3cc(Cl)ccc3C)CC2)[nH]n1	?	12.6µM*	1.2%	·	1.0%
CCOC(=O)c1cnc2ccc(OCC)cc2c1Nc1ccccc1OCC	-14.3%	·	·	·	·
CC(C)c1cc(Nc2cccc(O)c2)cc(C(C)C)c1O	·	?	·	22.4µM*	·
CCc1nnc(NC(=O)C2CC(=O)N(C3CCCC3)C2)s1 (stereo not drawn)	-9.1%	?	6.3%	-4.4%	-2.6%
COC(=O)c1cc(S(=O)(=O)N2CCN(Cc3ccccc3)CC2)c[nH]1	1.7%	-8.7%[59 µM]	-0.8%	15.0%	-4.2%
CCc1cccc(CC)c1NC(=O)CSc1nc2ccc(N3C(=O)C4C(C3=O)[C@H]3C=C[C@@H]4C3)cc2s1 (stereo partly drawn)	?	1.41µM*	-15.8%	-4.9%	17.8%
Cc1ccc(-n2nnnc2SCC(=O)Nc2ccc(N3CCN(C)CC3)cc2)c(C)c1	-28.3%	50.1µM*	-8.0%	-6.6%	-4.8%
S=c1[nH]nc(C2CCCCC2)o1	?	28.2µM*	-5.9%	-28.3%	-3.3%
CN1CCCN(C(=O)c2ccc(Cl)cc2)c2ccccc21	31.6µM*	·	·	·	·
CC(C)N1CCC(N2CCN(Cc3ccc(-c4ccccc4Cl)o3)CC2CCO)CC1 (stereo not drawn)	0.1%	15.8µM*	-12.9%	-29.0%	7.1%
Cc1cc(C(C)(C)C)cc(C)c1CS(=O)(=O)CCCO	59.0%	·	·	·	·
SMILES	12-LOX inh	G9a inh	VDR inhibitor	Sfp inh	Glioma ERSR ind
Cc1cccc(NC(=O)COc2ccc(/C=C\c3[nH]c(=O)[nH]c(=O)c3[N+](=O)[O-])cc2)c1	39.8µM*	·	?	50.1µM*	-1.7%
CCOC(=O)c1ccc(NC(=O)c2c(NCc3sccc3C)sc3c2CCC(C)C3)cc1 (stereo not drawn)	?	?	-12.2%	·	2.4%
CCCCOC(=O)C(C)Oc1ccc2c(=O)c(-c3ccccc3OC)coc2c1 (stereo not drawn)	2.9%	·	·	·	·
COc1ccc(/C=N/N=C2/CC(C)(C)Cc3n[nH]c(=O)cc32)cc1	-7.9%	35.5µM*	9.3%	?	-0.9%
Cc1nn(C(C)C(=O)NNC(=S)Nc2ccc(F)cc2)c(C)c1[N+](=O)[O-] (stereo not drawn)	19.5%	44.7µM*	-8.9%	17.7%	-3.9%
Cc1ccc2c(n1)N(C)[C@H](CO)CCN(Cc1ccc(Cl)cc1)C2	8.9%[176 µM]	·	·	·	·
C=CCNC(=O)/C=C/c1cccc(OC)c1	-13.3%	·	·	·	·
CCn1cnc2c1c(=O)n(CC(=O)N(C)CC(=O)NC(C)(C)C)c(=O)n2Cc1ccccc1	7.5%	·	·	·	·
Cc1ccc(C)c(NC(=O)CN(C)C(=O)c2cccc(Oc3ccccc3)c2)c1	-20.7%	·	?	·	0.0%
Cc1ccc(-n2cc(-c3ccccc3)c3c(N4CCN(C)CC4)ncnc32)cc1	-3.5%	44.7µM*	-19.7%	-11.1%	-3.5%
N#Cc1c(N)oc(-c2ccco2)c1-c1ccco1	?	44.7µM*	-8.1%	31.6µM*	-2.6%
CC(C)Cn1nc(C(=O)N2CC(C(=O)N3CCCCC3)Oc3ccccc32)c2ccccc2c1=O (stereo not drawn)	0.4%	·	·	·	·
CNc1sc(C(C)=O)cc1C	12.6µM*	·	·	·	·
CC(=O)Nc1ccc(NC(=O)c2ccc(C)cc2Cl)cc1	-6.1%	·	·	·	·
O=S(=O)(O)c1cccc2c(N=Nc3ccc(O)c4ncccc34)cccc12	·	10µM*	-12.0%	-7.1%	-5.4%
O=C1C2C3C=CC(CO)(O3)C2C(=O)N1c1ccc(-c2ccccc2)cc1 (stereo not drawn)	·	1µM*	·	5.01µM*	·
COc1ccc(/C(C)=N/OC(=O)c2ccc(OC(C)C)cc2)cc1OC	15.3%	·	·	·	·
CCCS(=O)(=O)c1ncc(Cl)c(C(=O)Nc2ccc(S(=O)(=O)Nc3ncccn3)cc2)n1	-10.6%	17.8µM*	22.4µM*	-20.2%	-4.0%
CCCOc1ccc(-c2nc(C#N)c(NCC3CCCO3)o2)cc1 (stereo not drawn)	9.7%	70.8µM*	-11.8%	-10.2%	-0.9%
C#CCOCCOCCOCCNc1nc(N2CCN(C(=O)Cn3cc(CCCN=C(N)N)nn3)CC2)nc(N2CCN(C(=O)[C@H](C)n3cc(CCCN=C(N)N)nn3)CC2)n1	?	56.2µM*	-10.1%	-5.2%	-3.4%
COc1cc2ccccc2cc1C(=O)Nc1cccc2ncccc12	-1.8%	·	·	·	·
Cc1noc(C)c1-c1ccc(C(=O)NCC2CC2)c2occc12	?	·	·	·	2.2%
CCOC(=O)c1nn(-c2ccccc2)c(=O)c2c(N)sc(C)c12	·	-37.8%[12.7 µM]	·	·	·
CC1CCN(S(=O)(=O)c2ccc(S(=O)(=O)N3CCC4(CC3)OCCO4)cc2)CC1	-2.3%	11.2µM*	9.3%	1.9%	-6.3%
c1ccc(NNC2=NCCCCC2)cc1	?	2.51µM*	-26.6%	13.2%	-2.4%
